Pf growth 96h = Primary qHTS for delayed death inhibitors of the malarial parasite plastid, 96 hour incubation; P. falciparum luciferase reporter growth, 96 h; Potency, µM (highest dose often 28.7 µM), actives largely listed as inhibitors; actives 6.9% (n = 320,000); AID 504834, 2011; active = well fitted inhibition curve with a large enough effect; inconclusive = small, poorly fitted or top-dose-only effect, or another doubt; inactive = no such curve, though single readings can be large or run the other way
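Delayed-death screen, second-generation endpoint: infected erythrocytes, 2% hematocrit, 0.05% parasitemia final; 96 hours at 37 C, 5% CO2; luciferase detection reagent; luminescence decrease equals reduced growth.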
CHX counter = Cycloheximide Counterscreen for Small Molecule Inhibitors of Shiga Toxin. cell reporter, cycloheximide protein synthesis inhibition counterscreen. max response, %. actives 12% (n = 300,000). AID 2314, 2010; in the data active = max response mostly above about 13%, no sharp cut-off; inactive = mostly below about 14%; also: read at 38.3 µM for the half of the compounds with a filed dose
NS1 function inh = qHTS Assay for Inhibitors of Influenza NS1 Protein Function; Potency, µM (titrated, usually from 46.1 µM); actives 0.4% (n = 270,000); also: actives are rising curves; nearly all actives have a fitted effect of over 50% in size
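OD600 was taken as the measure of yeast growth restored by compound in an NS1-expressing S. cerevisiae strain. Cells had been washed out of glucose medium and diluted 1:100 into galactose -URA medium, pH 6.0.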
Pf growth 48h = Primary qHTS for delayed death inhibitors of the malarial parasite plastid, 48 hour incubation. Potency, µM (titrated, usually from 28.7 µM), actives largely listed as inhibitors. AID 504832, 2011. actives 5.9% (n = 310,000). P. falciparum luciferase growth in erythrocytes, 48 h; active = well fitted inhibition curve with a large enough effect; inconclusive = small, poorly fitted or top-dose-only effect, or another doubt; inactive = no such curve, though single readings can be large or run the other way
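Growth was read as firefly luciferase luminescence after a 48 h, 37 C, 5% CO2 exposure of compounds to reporter-bearing P. falciparum cultures (0.1% parasitemia, 2% hematocrit final) in Albumax-supplemented RPMI 1640.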
SARS PLP yeast = qHTS of Yeast-based Assay for SARS-CoV PLP; S. cerevisiae expressing SARS-CoV PLpro, growth rescue; actives 0.19% (n = 330,000); Potency, µM (top dose mostly 32.9 µM), most hits filed as activators; AID 485353, 2010; also: nearly all actives have a fitted effect of over 55% in size
Shiga toxin inh = A qHTS for Small Molecule Inhibitors of Shiga Toxin; actives 9.2% (n = 290,000); Vero cells, Shiga toxin protein synthesis inhibition reporter; inhibition, % at 38.7 µM; in the data active = inhibition mostly above about 28%, no sharp cut-off; inactive = mostly below about 43%
Numbers stand for hits; 0 = inactive; ? = inconclusive; - = no result shown; + = active, no number; [ ] = remark or other dose. Rows were chosen to be rich in hits. Some 21% of all compounds tested hit in one or more screens of this group. Unless noted, calls follow the shape of the full dose curve.

SMILES | Pf growth 96h | CHX counter | NS1 function inh | Pf growth 48h | SARS PLP yeast | Shiga toxin inh
NC(=O)Cn1nnc(-c2ccc(C(F)(F)F)cc2)n1 | 0 | 0 | 0 | 0 | 0 | 32
O=C(c1ccc2nc(Cc3cccc(Cl)c3)oc2c1)N1CCC(O)CC1 | ? | 0 | 0 | 0 | 0 | 0
CCOc1cc(CNn2cnnc2)cc(Br)c1OCC(=O)NC1CCCCC1 | 9.3µM | 0 | 0 | ? | 0 | 0
CN1CCN(Cc2nc(N)nc(Nc3ccc4c(c3)OCCO4)n2)CC1 | 0 | 30 | 0 | 0 | 0 | 60
N/C(=N\OC(=O)CC(c1ccccc1)c1ccccc1)c1cccnc1 | 0 | 0 | 0 | ? | 0 | 0
COC(=O)CCC(C)N1CCC(Oc2ccc(C(=O)N3CCCC3)cc2)CC1 (stereo not drawn) | ? | 0 | 0 | 0 | 0 | 0
Cc1cccc(NC(=O)CSc2nnnn2-c2ccc3c(c2)OCCO3)n1 | ? | 0 | 0 | ? | 0 | 0
COc1ccc(Cl)cc1N1C(=O)CC(Sc2ccccc2N)C1=O (stereo not drawn) | 0 | 0 | 0 | 0 | 0 | 0
Cc1ccc2nc(SCC(=O)N3CCOCC3)[nH]c2c1 | 0 | 38.3 | 0 | - | 0 | 55.9
CC(O)(c1ccc(Cl)cc1)c1ccc(Cl)cc1 | - | 0 | - | - | - | 0
CCOC(=O)c1nn(-c2ccccc2)cc1O | 0 | 22.9 | 0 | 0 | 0 | 55.5
CN1C(=O)/C(=C/C=C2\SCCN2C)SC1=S | 0 | 58 | 0 | 0 | 0 | 82
CCCCn1c(CN(C)Cc2ccccc2)nc2c1c(=O)n(C)c(=O)n2C | 0 | 0 | 0 | 13µM | 0 | 0
NS(=O)(=O)c1ccc(CNC(=O)C2CCCCC2)cc1 | - | 0 | 0 | 0 | 0 | 0
O=C(NCCc1ccc(F)cc1)c1cccc(NC(=O)c2ccccc2)c1 | ? | 23.2 | 0 | 0 | 0 | 0
Clc1ccc(-n2ncc3c(NCc4ccco4)ncnc32)cc1 | 0 | 0 | 0 | 0 | 0 | 0
Cc1cccc(C(=O)NCC(=O)N2CCCC2)c1 | 0 | 12.4 | 0 | 0 | 0 | 49.2
COc1cccc(NC(=O)c2ccccc2C(F)(F)F)c1 | 0 | 0 | 0 | 0 | 0 | 0
CC1CCCN(C(=O)CNC(=O)c2ccco2)C1 (stereo not drawn) | 0 | 33 | 0 | 0 | 0 | 53
COc1ccc(C(=O)Nc2ccc(CN3CCCCC3)cc2)cc1 | 0 | 0 | 0 | 0 | 0 | 0
COc1cccc(OC)c1C(=O)NC(=O)Nc1c(C)cccc1C | 0 | 0 | 0 | - | 0 | 0
CC(C)CC1(C)NC(=O)N(CC(=O)Nc2ccc3c(c2)CCC3)C1=O (stereo not drawn) | 0 | 0 | 0 | 0 | 0 | 0
O=C(Cc1n[nH]c(=O)c2ccccc12)NC(c1ccccc1)c1ccccc1 | ? | 16 | 0 | 0 | 0 | 0
CCOC(=O)c1sc(NC(=O)CSc2n[nH]c(-c3ccncc3)n2)c(C#N)c1C | - | 0 | 0 | 0 | 0 | 0
Cc1ccc(O)c(/C=N/NC(=O)CN2CCCC2)c1 | ? | 0 | 0 | ? | 0 | 0
SMILES | Pf growth 96h | CHX counter | NS1 function inh | Pf growth 48h | SARS PLP yeast | Shiga toxin inh
O=C(CSc1nnc(CNC(=O)c2ccccc2F)o1)NC1CCCCC1 | 0 | 0 | 0 | 0 | 0 | 0
CCOC(=O)C1C(c2cccc(Cl)c2Cl)NC(=O)NC1(O)C(F)(F)F (stereo not drawn) | 0 | 0 | 0 | 0 | 0 | 0
CCOc1ccc(N(C)S(=O)(=O)c2ccc(C)c(C(=O)NCc3cccs3)c2)cc1 | ? | - | - | ? | 0 | -
CCOC(=O)c1ccc(NC(=O)C(CC)(CC)C(=O)OCC)cc1 | - | 0 | 0 | 8.3µM | 0 | 0
Cc1nc(-c2cccs2)sc1C(=O)NN | 0 | 0 | 0 | 0 | 0 | 0
CC(C)c1ccc(C(=O)COC(=O)C(O)c2ccccc2)cc1 (stereo not drawn) | - | - | - | - | 0 | -
O=C(Nc1ccc(SC(F)(F)F)cc1)c1ccccn1 | 0 | 30 | 0 | 0 | 0 | 113
O=C(O)CSCc1cnn(-c2ccccc2)c1-n1cccc1 | 0 | 0 | 0 | 10µM | 0 | 0
CCN(CC(=O)Nc1ccc2c(c1)OCCO2)Cc1cc(=O)n2ccsc2n1 | ? | 0 | - | 0 | 0 | 0
O=C(Nc1ccccc1Cl)c1ccc(-c2ccccn2)s1 | 0 | 49 | 0 | 0 | 0 | 64
CC(C)(C)OC(=O)CNC(=O)c1nc[nH]c1C(=O)N1CCNCC1 | 0 | - | - | 0 | 0 | -
COCCN(C(=O)c1snc(C(N)=O)c1N)C(C(=O)NC1CCCC1)c1cc(OC)c(OC)c(OC)c1 (stereo not drawn) | ? | 0 | 0 | 0 | 0 | 0
O=C(N/N=C/c1ccc(Br)s1)c1c[nH]c2ccccc12 | 0 | 46.0 | 0 | 0 | 0 | 68.4
COc1ccc(N2CCCC2)c(NC(=O)c2ccc(Br)o2)c1 | 0 | 0 | 0 | 0 | 0 | 0
CN(C)/C=C/C(=O)c1ccn(S(=O)(=O)c2ccccc2)c1 | ? | 0 | 0 | ? | 0 | 0
Nc1ccc(Sc2nc3ccccc3[nH]2)cc1 | 0 | 0 | - | 0 | 0 | 0
COCCn1c(SCC(=O)Nc2ccc(S(N)(=O)=O)cc2)nc2ccccc21 | - | 0 | 0 | 0 | 0 | 0
Cc1ccc(-c2nn(-c3ccccc3)cc2NC(=O)CCl)cc1 | ? | 40.6 | - | ? | 0 | 0
N#C/C(=C\c1ccc(OCC(N)=O)cc1)c1ccccc1 | 0 | 39 | 0 | 0 | 0 | 88
COc1ccc(S(=O)(=O)NCC2CCC(C(=O)N3CCC4(CC3)OCCO4)CC2)cc1 (stereo not drawn) | 0 | 0 | 0 | 0 | 0 | 0
C[C@]12CC[C@@H]3c4ccc(OC(=O)c5ccccc5)cc4CC[C@H]3[C@@H]1CC[C@@H]2O | 8.3µM | 0 | 0 | ? | 0 | 0
CCCCn1c(=O)n(CC(O)c2ccccc2)c(=O)c2c1ncn2C1CCCC1 (stereo not drawn) | ? | 0 | ? | 2.9µM | 0 | 0
CCc1ccc(NC(=O)CCn2c(=O)c3cccn3c3ccccc32)cc1 | 0 | 0 | 0 | ? | 0 | 0
Clc1ccsc1-c1ccc2ccccc2n1 | - | 57 | 0 | 0 | 0 | 107
COc1ccc(OC(=O)COc2ccc(C)cc2)cc1 | 0 | 0 | 0 | 0 | 0 | 0
SMILES | Pf growth 96h | CHX counter | NS1 function inh | Pf growth 48h | SARS PLP yeast | Shiga toxin inh
Cc1ccc(NC(=O)c2ccc([N+](=O)[O-])o2)c(C)c1 | 0 | 38 | 0 | ? | 0 | 80
CCCNC(=O)c1n[nH]c(=O)c2ccccc12 | 0 | 0 | 0 | 0 | 0 | 0
O=C(O)c1ccc(OS(=O)(=O)c2ccc(Cl)s2)cc1 | 0 | - | - | 0 | 0 | -
CCOC(=O)C1CCN(S(=O)(=O)c2ccc(Br)c(OCC)c2)CC1 | 4.7µM | 0 | 0 | 0 | 0 | 0
CN1C(=O)C(CCC(=O)O)NC1=S (stereo not drawn) | 0 | 0 | 0 | 0 | 0 | 0
COc1cc(C(=O)N/N=C/c2ccccn2)cc(OC)c1OC | ? | 0 | - | ? | 0 | 0
COC(=O)c1ccccc1NC1=C/C(=N\S(=O)(=O)c2ccc(C(=O)O)cc2)c2ccccc2C1=O | 0 | 0 | 0 | 1.5µM | 0 | 0
O=C(COC(=O)c1cccs1)c1ccc2ccccc2c1 | 0 | 56.2 | 0 | 0 | 0 | 97.7

Compound activity from PubChem BioAssay.
